Source: PubChem (National Center for Advancing Translational Sciences (NCATS))
MARV entry inh – Marburg virus entry inhibition | Marburg virus pseudotyped entry inhibition, cell reporter | actives 1.8% (n = 300,000) | Potency, µM (titrated, usually from 37.8 µM), without a hit: at the top dose activity change, negative = inhibition, actives largely listed as inhibitors; calls by dose curve; tested in HEK293 cells; note: potency is the fitted concentration of half-maximal effect
LASV entry inh – Lassa virus entry inhibition | Lassa virus pseudotype entry inhibition, cell reporter | Potency, µM (top dose mostly 37.9 µM), inactives show top-dose activity change, negative = inhibition, most hits filed as inhibitors | actives 1.2% (n = 300,000); calls by dose curve; tested in HEK293 cells; note: potency is the fitted concentration of half-maximal effect; nearly all actives have a fitted effect of over 50% in size
FMDV inh – antivirals against foot and mouth disease virus | FMDV antiviral cell-based qHTS | Potency, µM (highest dose often 57.9 µM), without a hit: at the highest dose activity change, negative = inhibition, most hits filed as inhibitors | actives 1.2% (n = 410,000); calls by dose curve; tested in HEK293T cells; note: read-out not given here; potency is the fitted concentration of half-maximal effect; nearly all actives have a fitted effect of over 45% in size
HCV inh – inhibitors of hepatitis C virus infection; Potency, µM (top dose mostly 41.8 µM), for inactives: at the top dose activity change, negative = inhibition, actives largely listed as inhibitors; AID 651820; actives 3.4% (n = 340,000); Huh7.5.1 HCVcc-Cre infection, luciferase reporter, 44 h; active = well fitted inhibition curve with a large enough effect; inconclusive = small, poorly fitted or top-dose-only effect, or another doubt; inactive = no such curve, though single readings can be large or run the other way; note: potency is the fitted concentration of half-maximal effect
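Luciferase read-out (15 sec integration) after a 15 min room-temperature substrate step quantifies HCVcc-Cre infection. Cells, 1,000 per well, had compound added 4 h post-plating, then virus at ~0.5 moi, and were cultured 44 h.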
HCMV antiviral – blocks human cytomegalovirus replication; actives 4.5% (n = 410,000); activity change, negative = inhibition, % at 57.5 µM; HFF cells, HCMV-luciferase reporter, 72 h; hits give low values; in the data active = activity change below about -60%; inconclusive = no clear call, values can overlap the other calls; inactive = above about -39%
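Steps: HFFs plated, 16 h 37C; compounds added; HCMV-luciferase added to MOI 1 PFU/cell; 72 h 37C; OneGlo reagent, 5 min room temperature; luminescence read, normalized to controls.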
Starred values were filed as active, the others as inactive; ? = inconclusive; · = no result shown; ! = not confirmed by another sample; [ ] = remark or other dose. In the library only some 7.9% were active in any assay of this set; here they are far more common. % is set by controls: 0 for no effect and ±100 for the full control effect.

SMILES	MARV entry inh	LASV entry inh	FMDV inh	HCV inh	HCMV antiviral
CCCn1c(SCC(=O)C(C)(C)C)nc2ccccc21	-24%[46.1 µM]	0%[46.1 µM]	5%	1%	-67*
O=C(/C=C/c1cccc([N+](=O)[O-])c1)N1CCN(c2ccccn2)CC1	·	·	-10%	5%	-8
O=C(O)CSc1nc2sc3c(c2c(=O)n1-c1ccccc1)CCC3	-1%[46.1 µM]	-13%	9%	-5%	-25
C[C@H](Nc1nc(Br)cnc1N)c1ccccc1	·	·	·	·	11
Cc1ccccc1-n1c(SCc2ccc(Cl)cc2)nc2[nH]ncc2c1=O	·	-3%[46.1 µM]	?	·	-20
COc1cc(OC)c(OC)cc1CN1CCc2nc(N3CCN(c4ccccc4F)CC3)ncc2C1	·	-2%[46.1 µM]	11µM*	·	-21
COc1ccc(NC(=O)CCS(=O)(=O)c2cc3c4c(c2)CCN4C(=O)CC3)cc1OC	·	30%[46.1 µM]	4%	·	5
CC1CCCc2sc3ncn(N)c(=N)c3c21 (stereo not given)	9%[46.1 µM]	-8%	-4%	?	-63*
CCC1CCCCN1S(=O)(=O)c1ccc(NC(=O)c2cccnc2)cc1 (stereo not given)	-29%	?	11%	·	-12
CCOc1ccc(NC(=O)[C@@H](c2ccccc2)N2Cc3ccccc3C2=O)cc1	3%[46.1 µM]	26%[46.1 µM]	6%	·	-4
Cc1cc(C(=O)NCc2nnc3n2CCN(Cc2ccc(F)cc2F)CC3)c(C)o1	·	·	-16%	·	·
CC(=O)Nc1ccc(N2N=C(C)C(N=Nc3ccccc3)C2=O)cc1 (stereo not given)	21%	22%	16%	-2%	-101*
CN1CCc2cccc3c2C1Cc1ccc(O)c(O)c1-3 (stereo not given)	16µM*!	0%	-14%	18%	21
Cc1c(CCNC(=O)Cc2ccc(F)cc2)sc2nc(-c3ccc(F)cc3)nn12	·	-1%[46.1 µM]	-12%	·	-23
CCOC(=O)c1c(C)oc2c1c(CN1CCN(C(=O)OCC)CC1)c(O)c1ccccc12	-1%	16%	-22%	?	134
CN(Cc1ccccc1)S(=O)(=O)c1cc(Br)cc2c1N(C(=O)C1CC1)CC2	-30%[46.1 µM]	?	3%	·	-71*
Cc1ccc2scc(N3CCc4ccccc4C3)c(=O)c2c1	·	26%[46.1 µM]	-8%	·	25
O=C(c1ccco1)N1CCN(C(=O)c2ccc(COc3ccc4c(c3)CCC4)o2)CC1	?	14µM*	?	?	-16
CC(C)Oc1nc(-c2ccccc2O)nc2ccccc12	7%	8%	36%	13µM*	-17
C1=C(c2ccccc2)CCNC1	?	?	-7%	14%	55
CSc1cccc(NC(=O)c2cccc(N3CCCS3(=O)=O)c2)c1	·	2%[46.1 µM]	-5%	·	23
O=C(N/N=C/c1ccc(-c2ccc(S(=O)(=O)Nc3ncccn3)cc2)o1)c1cc2ccccc2cc1O	?	-30%	2%	-9%	-101*
Fc1cccc(CN2CCN3CCCC3C2C2CCCCC2)c1 (stereo not given)	?	-2%	?	?	28
O=[N+]([O-])c1ccc2c(c1)C(=NO)c1cc(Cl)c(Cl)cc1-2	?	-5%[46.1 µM]	0%	11µM*	?
COc1ccc(/C=N/NC(=O)c2ccc(OC)c(OC)c2)cc1COc1c(F)c(F)c(F)c(F)c1F	1%[46.1 µM]	1%[46.1 µM]	-5%	3.5µM*	-5
SMILES	MARV entry inh	LASV entry inh	FMDV inh	HCV inh	HCMV antiviral
C=CCN(C(=O)c1cccc(S(=O)(=O)N2CCN(C)CC2)c1)c1nc(-c2ccccc2)cs1	?	?	?	25µM*	-36
N#C/C(=C\c1ccc(-c2ccc(C(=O)O)cc2)o1)C(=O)Nc1ccccc1C(=O)O	·	12%[46.1 µM]	-3%	·	16
CCOC(=O)N1CCC(NS(=O)(=O)c2cc3c(cc2Cl)NC(=O)CO3)CC1	-27%[46.1 µM]	1.8µM*	-23%	-21%	17
CCCOc1ccc(Cl)cc1/C=C1/C(=O)ON=C1C	-15%[46.1 µM]	-4%[46.1 µM]	?	0%	8
CS(=O)(=O)c1cc([N+](=O)[O-])c(Sc2nc3ccccc3[nH]2)c([N+](=O)[O-])c1	13µM*	20%	?	?	23
Cc1ccc(-n2nnc(-c3nsc(NC(=O)c4ccc(C)c(C)c4)n3)c2C)cc1	·	?	-7%	·	0
CCOc1ccccc1C(=O)Nc1ccc2nc3c(c(Nc4ccc(OC)c(OC)c4)c2c1)CCCC3	?	10µM*	?	·	-103*
CCc1ccccc1NC(=O)CSc1nnc(COc2ccccc2Cl)o1	5%[46.1 µM]	15%[46.1 µM]	-11%	·	-10
O=c1[nH]c(=O)n(Cc2ccccc2Cl)c(O)c1/C=C1/C=CC=N1	?	?	-29%	-6%	-89*
CSc1ncccc1C(=O)NCC1Cc2cc(-c3cnccn3)cc(Cl)c2O1 (stereo not given)	·	·	12%	·	·
CCN(CC)c1ccc(NC(=S)Nc2ccc(F)cc2)cc1	?	-10%	15%	11µM*	47
Cc1ccccc1/C=C\c1nc2ccccc2c(=O)[nH]1	?	?	25%	10µM*	47
COc1cccc2cc(-c3nc(Nc4cccc(C)c4)sc3C)c(=O)oc12	·	13%[46.1 µM]	16%	·	-13
CCN(CCCNC(=O)c1cc2cc3ccc(OC)cc3nc2s1)c1cccc(C)c1	-34%[46.1 µM]	-13%[46.1 µM]	25%	·	-68*
CCN(c1ccc(Cl)cc1)S(=O)(=O)c1nnc(NC(=O)C2CCCCC2)s1	·	4%[46.1 µM]	-18%	·	-64*
COc1ccc(-n2c(=O)c3c(c4cc(OC)ccc4n3C)n(CCC(C)C)c2=O)cc1	·	29%[46.1 µM]	-16%	·	-1
Fc1ccccc1COc1ccc(Br)cc1CNCc1cccnc1	?	?	?	?	-4
CCOC(=O)c1c(C)n(C)c2ccc(OC(C)C(=O)OC)cc12 (stereo not given)	10%	-1%	-20%	?	45
CC1CCN(C(=O)c2ccc3c(c2)N(Cc2ccccc2F)C(=O)c2ccccc2S3(=O)=O)CC1	-9%[46.1 µM]	-25%[46.1 µM]	17%	·	-5
COc1cccc(C(=O)Cn2c(Br)nc3c2c(=O)n(C)c(=O)n3C)c1	7%	-5%	-13%	-20%	-37
CC1CN(S(=O)(=O)c2cccc(-c3cn4ccccc4n3)c2)CC(C)O1 (stereo not given)	?	?	·	?	-86*
COc1ccc(-c2nc3cnc(Nc4cccc(OC(F)(F)F)c4)cc3n2C)cc1OC	·	·	·	·	7
COC(=O)C(c1ccccc1)(c1cn(C)c2ccccc12)C(Nc1ccccc1)c1ccc(Br)cc1 (stereo not given)	·	·	·	·	-19
Cc1cc(C)nc(SCc2ccc(C(=O)NNC(=O)Nc3cccc(Cl)c3)cc2)n1	?	11µM*	8%	25µM*	-31
COc1cc(C)c(Br)cc1S(=O)(=O)NCc1ccncc1	?	?	23%	?	-76*
